These results are taken from ChEMBL document CHEMBL1961873, “Compounds: GSK PKIS; Assays: Nanosyn kinase panel” (2012).

A word on the inhibition: it is the change of the read-out against control, counted positive when it falls.

Test [1] concerns the target Ribosomal protein S6 kinase alpha-6 (Homo sapiens) (UniProt Q9UK32). The following applies: at 1 µM.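 Further: each value is a mean inhibition of RSK4 from a GSK PKIS panel screen.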
Test [2] concerns the target T1, Serine/threonine-protein kinase Sgk1 (Homo sapiens) (UniProt O00141).
T1 sequence (whole entry): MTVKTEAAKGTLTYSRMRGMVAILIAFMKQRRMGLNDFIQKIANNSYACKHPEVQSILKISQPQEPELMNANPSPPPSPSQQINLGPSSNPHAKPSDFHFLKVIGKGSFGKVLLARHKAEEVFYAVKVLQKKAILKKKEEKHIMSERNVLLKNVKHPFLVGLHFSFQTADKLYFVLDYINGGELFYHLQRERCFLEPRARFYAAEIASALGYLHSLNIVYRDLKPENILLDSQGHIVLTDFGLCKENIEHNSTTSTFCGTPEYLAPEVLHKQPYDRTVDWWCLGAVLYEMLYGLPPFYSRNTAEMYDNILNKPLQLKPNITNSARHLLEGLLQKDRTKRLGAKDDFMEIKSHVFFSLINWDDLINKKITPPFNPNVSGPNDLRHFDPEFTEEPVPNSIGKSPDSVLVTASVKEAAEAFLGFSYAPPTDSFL
The following applies: at 0.1 µM.

Test [3] addresses T1, Serine/threonine-protein kinase Sgk1 (Homo sapiens). The conditions noted are these: at 1 µM.
The target in test [4] is T2, Serine/threonine-protein kinase Sgk2 (Homo sapiens) (UniProt Q9HBY8).
T2 sequence (whole entry): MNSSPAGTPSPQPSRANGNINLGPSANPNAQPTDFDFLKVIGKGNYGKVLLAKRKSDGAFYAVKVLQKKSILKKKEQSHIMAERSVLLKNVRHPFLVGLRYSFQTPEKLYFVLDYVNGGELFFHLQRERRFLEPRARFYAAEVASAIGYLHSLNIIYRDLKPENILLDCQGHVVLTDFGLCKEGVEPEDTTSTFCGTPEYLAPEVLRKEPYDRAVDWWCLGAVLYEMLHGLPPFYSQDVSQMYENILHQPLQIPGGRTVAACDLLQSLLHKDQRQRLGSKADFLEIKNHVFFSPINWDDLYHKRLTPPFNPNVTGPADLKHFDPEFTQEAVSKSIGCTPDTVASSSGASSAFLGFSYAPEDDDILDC
The following applies: at 0.1 µM.

The target in test [5] is T2, Serine/threonine-protein kinase Sgk2 (Homo sapiens). The following applies: at 1 µM.
Test [6] addresses T3, Serine/threonine-protein kinase Sgk3 (Homo sapiens) (UniProt Q96BR1).
T3 sequence (whole entry): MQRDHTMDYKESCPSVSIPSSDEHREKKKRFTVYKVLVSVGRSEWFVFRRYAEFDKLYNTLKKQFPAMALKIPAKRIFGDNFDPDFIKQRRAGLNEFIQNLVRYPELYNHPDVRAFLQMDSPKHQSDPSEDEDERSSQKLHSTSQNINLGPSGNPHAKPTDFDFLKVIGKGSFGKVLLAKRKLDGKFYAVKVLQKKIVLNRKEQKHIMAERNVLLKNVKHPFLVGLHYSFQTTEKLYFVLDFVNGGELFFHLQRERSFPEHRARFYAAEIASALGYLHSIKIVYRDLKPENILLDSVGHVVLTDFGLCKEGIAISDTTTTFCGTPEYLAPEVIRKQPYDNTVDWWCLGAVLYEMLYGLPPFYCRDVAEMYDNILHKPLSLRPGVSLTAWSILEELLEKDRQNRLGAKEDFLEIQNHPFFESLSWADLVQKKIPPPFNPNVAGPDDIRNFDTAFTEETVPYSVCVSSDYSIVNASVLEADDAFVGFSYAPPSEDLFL
The conditions noted are these: at 0.1 µM.

Test [7] has as its target T3, Serine/threonine-protein kinase Sgk3 (Homo sapiens). The following applies: at 1 µM.
Test [8] addresses 5'-AMP-activated protein kinase catalytic subunit alpha-1 (Homo sapiens) (UniProt Q13131). The conditions noted are these: at 0.1 µM.
For test [9] the target is unchanged. The following applies: at 1 µM.
Test [10] addresses 5'-AMP-activated protein kinase catalytic subunit alpha-2 (Homo sapiens) (UniProt P54646). The conditions noted are these: at 0.1 µM.
The target is the same in test [11]. The conditions noted are these: at 1 µM.
Test [12] concerns the target T4, NUAK family SNF1-like kinase 1 (Homo sapiens) (UniProt O60285).
T4 sequence (whole entry): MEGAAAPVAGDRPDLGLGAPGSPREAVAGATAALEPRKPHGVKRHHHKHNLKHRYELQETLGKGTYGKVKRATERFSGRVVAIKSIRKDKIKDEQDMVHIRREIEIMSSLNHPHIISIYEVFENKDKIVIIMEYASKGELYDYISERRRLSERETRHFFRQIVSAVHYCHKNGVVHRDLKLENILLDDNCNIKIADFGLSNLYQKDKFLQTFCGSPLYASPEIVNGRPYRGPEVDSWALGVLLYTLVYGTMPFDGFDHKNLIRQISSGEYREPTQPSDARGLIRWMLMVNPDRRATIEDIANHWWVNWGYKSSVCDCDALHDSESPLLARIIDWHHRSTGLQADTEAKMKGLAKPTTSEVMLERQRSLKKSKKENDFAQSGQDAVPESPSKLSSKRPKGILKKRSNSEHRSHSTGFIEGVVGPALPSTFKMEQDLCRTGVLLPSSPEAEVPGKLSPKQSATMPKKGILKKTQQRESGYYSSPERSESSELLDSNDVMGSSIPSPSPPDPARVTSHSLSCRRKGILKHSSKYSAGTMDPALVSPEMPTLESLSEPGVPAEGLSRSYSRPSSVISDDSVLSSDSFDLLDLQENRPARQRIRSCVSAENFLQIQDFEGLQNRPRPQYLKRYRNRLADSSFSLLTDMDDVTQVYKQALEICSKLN
The following applies: at 0.1 µM.

For test [13], the target named is T4, NUAK family SNF1-like kinase 1 (Homo sapiens). The conditions noted are these: at 1 µM.
The target in test [14] is T5, Serine/threonine-protein kinase BRSK1 (Homo sapiens) (UniProt Q8TDC3).
T5 sequence (whole entry): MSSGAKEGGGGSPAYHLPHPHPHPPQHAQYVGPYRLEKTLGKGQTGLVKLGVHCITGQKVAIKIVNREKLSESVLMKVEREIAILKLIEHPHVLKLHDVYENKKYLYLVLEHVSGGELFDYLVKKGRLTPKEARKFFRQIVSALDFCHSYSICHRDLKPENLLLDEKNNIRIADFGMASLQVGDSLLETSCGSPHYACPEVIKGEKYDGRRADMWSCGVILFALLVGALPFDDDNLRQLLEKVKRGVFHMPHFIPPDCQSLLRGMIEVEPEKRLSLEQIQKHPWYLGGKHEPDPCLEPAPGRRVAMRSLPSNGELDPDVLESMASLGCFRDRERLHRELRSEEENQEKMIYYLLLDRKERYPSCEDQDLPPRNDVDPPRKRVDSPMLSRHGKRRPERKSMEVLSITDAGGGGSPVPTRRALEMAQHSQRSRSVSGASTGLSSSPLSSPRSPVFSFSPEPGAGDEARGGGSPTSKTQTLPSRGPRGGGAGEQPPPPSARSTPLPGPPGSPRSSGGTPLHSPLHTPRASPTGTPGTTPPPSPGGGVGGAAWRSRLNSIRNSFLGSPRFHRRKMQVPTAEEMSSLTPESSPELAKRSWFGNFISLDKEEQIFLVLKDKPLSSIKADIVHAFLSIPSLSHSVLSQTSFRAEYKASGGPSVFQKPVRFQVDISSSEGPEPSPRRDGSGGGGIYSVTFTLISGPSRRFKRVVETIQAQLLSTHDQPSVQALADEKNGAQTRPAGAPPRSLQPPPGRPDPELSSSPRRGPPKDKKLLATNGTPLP
The conditions noted are these: at 0.1 µM.

Test [15] concerns the target T5, Serine/threonine-protein kinase BRSK1 (Homo sapiens). The following applies: at 1 µM.
Test [16] concerns the target T6, Serine/threonine-protein kinase BRSK2 (Homo sapiens) (UniProt Q8IWQ3).
T6 sequence (whole entry): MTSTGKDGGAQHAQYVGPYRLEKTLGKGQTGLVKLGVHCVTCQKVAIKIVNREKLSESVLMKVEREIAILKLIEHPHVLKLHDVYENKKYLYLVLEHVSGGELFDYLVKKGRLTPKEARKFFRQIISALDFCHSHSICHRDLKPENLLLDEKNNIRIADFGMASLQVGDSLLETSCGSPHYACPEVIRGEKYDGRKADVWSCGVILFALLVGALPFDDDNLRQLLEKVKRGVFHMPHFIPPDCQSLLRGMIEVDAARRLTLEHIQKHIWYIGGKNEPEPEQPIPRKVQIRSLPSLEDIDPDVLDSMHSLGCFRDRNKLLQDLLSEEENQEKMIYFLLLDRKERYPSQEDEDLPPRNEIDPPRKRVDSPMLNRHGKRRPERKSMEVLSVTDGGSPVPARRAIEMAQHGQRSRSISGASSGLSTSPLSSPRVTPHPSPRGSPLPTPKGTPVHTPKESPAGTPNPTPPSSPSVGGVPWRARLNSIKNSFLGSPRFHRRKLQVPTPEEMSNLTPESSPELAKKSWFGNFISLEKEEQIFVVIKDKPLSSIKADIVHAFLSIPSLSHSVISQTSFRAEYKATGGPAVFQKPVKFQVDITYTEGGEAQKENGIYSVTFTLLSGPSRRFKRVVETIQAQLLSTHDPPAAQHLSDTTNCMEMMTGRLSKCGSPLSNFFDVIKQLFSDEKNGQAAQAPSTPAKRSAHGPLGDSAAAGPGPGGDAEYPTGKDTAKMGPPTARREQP
The following applies: at 0.1 µM.

Test [17] addresses T6, Serine/threonine-protein kinase BRSK2 (Homo sapiens). The conditions noted are these: at 1 µM.
The target of test [18] is Calcium/calmodulin-dependent protein kinase type 1D (Homo sapiens) (UniProt Q8IU85). The following applies: at 0.1 µM.
The target is the same in test [19]. The following applies: at 1 µM.
The target of test [20] is Calcium/calmodulin-dependent protein kinase type II subunit alpha (Homo sapiens) (UniProt Q9UQM7). The conditions noted are these: at 0.1 µM.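 Further: reported values are averages (mean inhibition of CAMK2A).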
Sequence of Calcium/calmodulin-dependent protein kinase type II subunit alpha (Homo sapiens) (Q9UQM7 whole entry): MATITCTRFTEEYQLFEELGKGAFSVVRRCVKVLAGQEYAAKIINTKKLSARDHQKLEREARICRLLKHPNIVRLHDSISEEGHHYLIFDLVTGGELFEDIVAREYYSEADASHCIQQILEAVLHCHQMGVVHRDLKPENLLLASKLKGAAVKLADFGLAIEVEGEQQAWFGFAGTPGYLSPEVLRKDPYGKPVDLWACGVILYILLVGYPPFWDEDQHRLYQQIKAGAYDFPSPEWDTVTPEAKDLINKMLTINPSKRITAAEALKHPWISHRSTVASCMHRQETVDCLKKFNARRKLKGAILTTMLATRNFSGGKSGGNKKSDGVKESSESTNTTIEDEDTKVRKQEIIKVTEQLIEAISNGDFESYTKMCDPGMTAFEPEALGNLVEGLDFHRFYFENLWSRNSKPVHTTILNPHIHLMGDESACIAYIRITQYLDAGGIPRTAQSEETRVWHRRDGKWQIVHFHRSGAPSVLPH

Sequence of 5'-AMP-activated protein kinase catalytic subunit alpha-2 (Homo sapiens) (P54646 whole entry, looked up): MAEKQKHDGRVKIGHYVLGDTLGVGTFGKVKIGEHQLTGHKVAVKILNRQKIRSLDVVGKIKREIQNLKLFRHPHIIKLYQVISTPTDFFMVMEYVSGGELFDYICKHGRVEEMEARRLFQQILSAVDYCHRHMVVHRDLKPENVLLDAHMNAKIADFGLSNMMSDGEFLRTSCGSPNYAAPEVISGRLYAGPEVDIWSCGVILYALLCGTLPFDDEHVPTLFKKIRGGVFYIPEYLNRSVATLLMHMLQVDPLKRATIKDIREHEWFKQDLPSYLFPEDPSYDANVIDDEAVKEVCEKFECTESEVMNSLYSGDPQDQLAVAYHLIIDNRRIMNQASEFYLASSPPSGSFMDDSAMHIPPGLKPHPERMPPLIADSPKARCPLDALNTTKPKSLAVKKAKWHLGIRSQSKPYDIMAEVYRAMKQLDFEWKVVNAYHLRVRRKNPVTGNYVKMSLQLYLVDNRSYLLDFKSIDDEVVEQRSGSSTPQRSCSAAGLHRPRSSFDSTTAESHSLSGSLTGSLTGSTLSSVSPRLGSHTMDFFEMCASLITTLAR
Sequence of Calcium/calmodulin-dependent protein kinase type 1D (Homo sapiens) (Q8IU85 whole entry, looked up): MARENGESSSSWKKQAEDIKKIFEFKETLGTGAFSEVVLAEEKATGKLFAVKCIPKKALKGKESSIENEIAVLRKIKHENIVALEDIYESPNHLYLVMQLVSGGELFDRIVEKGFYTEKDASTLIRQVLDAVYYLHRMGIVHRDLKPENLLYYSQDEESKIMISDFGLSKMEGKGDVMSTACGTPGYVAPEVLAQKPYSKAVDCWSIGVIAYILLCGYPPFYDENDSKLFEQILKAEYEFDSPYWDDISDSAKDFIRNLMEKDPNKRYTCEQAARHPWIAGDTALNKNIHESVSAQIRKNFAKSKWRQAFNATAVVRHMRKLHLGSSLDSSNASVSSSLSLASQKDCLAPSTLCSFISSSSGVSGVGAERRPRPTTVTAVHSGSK
Sequence of Ribosomal protein S6 kinase alpha-6 (Homo sapiens) (Q9UK32 whole entry): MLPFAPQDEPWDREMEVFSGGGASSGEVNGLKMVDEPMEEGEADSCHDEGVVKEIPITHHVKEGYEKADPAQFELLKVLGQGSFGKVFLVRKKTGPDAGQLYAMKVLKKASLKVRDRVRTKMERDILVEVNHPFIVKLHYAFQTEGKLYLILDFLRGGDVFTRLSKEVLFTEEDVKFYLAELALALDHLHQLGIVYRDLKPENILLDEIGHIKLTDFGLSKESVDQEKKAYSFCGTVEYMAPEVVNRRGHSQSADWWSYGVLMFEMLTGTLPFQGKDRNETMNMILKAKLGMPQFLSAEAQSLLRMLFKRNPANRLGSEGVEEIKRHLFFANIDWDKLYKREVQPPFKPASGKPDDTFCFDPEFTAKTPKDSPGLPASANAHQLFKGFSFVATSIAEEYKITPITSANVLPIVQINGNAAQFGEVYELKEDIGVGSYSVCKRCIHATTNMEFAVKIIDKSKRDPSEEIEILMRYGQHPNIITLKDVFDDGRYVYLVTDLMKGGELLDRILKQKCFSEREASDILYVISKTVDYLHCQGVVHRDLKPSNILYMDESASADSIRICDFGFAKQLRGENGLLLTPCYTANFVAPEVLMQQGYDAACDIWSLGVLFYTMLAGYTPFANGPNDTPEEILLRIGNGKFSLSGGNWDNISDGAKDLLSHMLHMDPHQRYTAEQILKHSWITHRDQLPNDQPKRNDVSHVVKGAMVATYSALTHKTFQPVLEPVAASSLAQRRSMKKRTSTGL
Sequence of 5'-AMP-activated protein kinase catalytic subunit alpha-1 (Homo sapiens) (Q13131 whole entry, looked up): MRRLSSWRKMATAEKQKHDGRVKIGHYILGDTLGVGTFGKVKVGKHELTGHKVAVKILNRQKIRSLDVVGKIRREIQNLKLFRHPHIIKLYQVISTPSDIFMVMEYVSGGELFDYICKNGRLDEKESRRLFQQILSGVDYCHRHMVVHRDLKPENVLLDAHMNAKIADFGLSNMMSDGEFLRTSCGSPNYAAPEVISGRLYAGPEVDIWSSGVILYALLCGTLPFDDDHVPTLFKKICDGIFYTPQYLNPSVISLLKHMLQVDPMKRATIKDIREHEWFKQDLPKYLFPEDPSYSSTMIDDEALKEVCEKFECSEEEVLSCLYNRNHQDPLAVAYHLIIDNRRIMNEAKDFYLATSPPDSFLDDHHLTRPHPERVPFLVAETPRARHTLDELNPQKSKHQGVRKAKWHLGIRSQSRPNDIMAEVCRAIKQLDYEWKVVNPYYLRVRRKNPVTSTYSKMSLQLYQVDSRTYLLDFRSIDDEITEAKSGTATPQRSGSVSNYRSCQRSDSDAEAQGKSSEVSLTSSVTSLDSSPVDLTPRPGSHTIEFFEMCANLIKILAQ

For `N#Cc1c(NC(=O)CN2CCOCC2)sc2c1CCCC2`, the inhibition in test [1] came out at 1.35%; in test [2], 0.28%; in test [3], 5.76%; in [4], 2.3%; in test [5] it was 4.38%; in [6] it was 3.14%. Besides, the inhibition in test [7] was 4.05%; in test [8] it was 3.31%; in test [9], 4.25%; in test [10] it was 1.66%; in test [11] it was 2.26%; in test [12], 2.61%. Besides, the inhibition in [13] is 4.86%; in test [14], 0.57%; in test [15] it was 1.52%; in [16], 2.72%; in test [17], 3.03%; in test [18], -0.19%. In addition, the inhibition in test [19] amounted to 0.36%; in [20], 3.08%.
Regarding `CC(C)COC(=O)c1ccc2c(c1)/C(=C/Nc1ccc(S(N)(=O)=O)cc1)C(=O)N2`, the inhibition is 39.3% in [1]; 1.25% in [2]; 19% in test [3]; 1.33% in test [4]; 1.89% in test [5]; 1.37% in test [6]. The inhibition came out at 3.19% in test [7]; 23.4% in test [8]; 72.3% in test [9]; 5.83% in [10]; 36.3% in test [11]; 29.6% in test [12]. Moreover, the inhibition in test [13] was 75.6%; in test [14], 5.38%; in test [15], 38%; in test [16] it was 10.1%; in test [17] it was 50.1%; in test [18], 1.82%. For the same compound, the inhibition in test [19] was determined as 7.89%; in [20] it was 0.26%.
For `CCn1c(-c2nonc2N)nc2ccccc21`, the inhibition is 10.4% in test [1]; 4.57% in [2]; 5.48% in test [3]; -0.51% in test [4]; 9.28% in [5]; 2.3% in test [6]. Also, the inhibition amounted to 23.6% in test [7]; 3.06% in [8]; 1.63% in [9]; 0.31% in test [10]; 4.49% in test [11]; 1.56% in test [12]. Moreover, the inhibition in [13] was found to be 10.1%; in test [14], 2.54%; in test [15], 8.27%; in [16], 1.85%; in [17] it was 9.49%; in test [18] it was 1.89%. Also, the figures for the inhibition in [19] and in test [20] were 2.35% and 4.29%, respectively.
In the case of `Fc1ccc(-c2cc(-c3c[nH]nc3-c3ccccn3)ccn2)cc1`, the inhibition in test [1] came out at 0.89%; in test [2], 3.85%; in test [3] it was 5.98%; in test [4] it was 3.86%; in test [5], 0.65%; in test [6], 5.08%. In addition, the inhibition in [7] was 4.1%; in test [8] it was 4.84%; in [9], 4.83%; in test [10] it was 2.6%; in test [11] it was 1.61%; in [12], -0.78%. The inhibition in test [13] is -3.39%; in test [14], -0.21%; in test [15], 0.81%; in test [16], 1.49%; in test [17], 1.96%; in test [18], -2.23%. Besides, the inhibition in test [19] was -1.28%; in [20] it was 3.34%.
